40 compounds from PubChem BioAssay (NCI) can be followed below.

The panel holds about 83,000 compounds, 20% with a hit somewhere; the sample as a whole holds those more often.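 The endpoint reported here, percent growth, reads 100 for growth as untreated, 0 for no net growth and -100 for all cells dead.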 A number with no mark means an inactive call. Calls of active or inactive are those of the source. How the source made its calls: active means growth percent below 10; inactive means the rest.

For this test, the system named is A549/ATCC NSCLC. The experiment in a line: NCI-60 one-dose screen, 48 h (100 = growth as untreated, 0 = no growth, -100 = all killed). The following applies: 10 µM.
`CCN1CCN(CCC(=O)Nc2cccc(-n3cc(-c4ccncc4)c(-c4ccc(Cl)c(OC)c4)n3)c2)CC1`: the growth is 8.56% (active).
As to `O=C1/C=C/[C@@H](O)[C@@H]2C[C@@H](O)C[C@H]2/C=C/CCC[C@H](C(F)(F)F)O1`, the growth was 33.4%.
As to `CC[C@@H](C(=O)[C@@H](C)[C@@H](O)[C@H](C)[C@@H]1O[C@@H]([C@@H](CC)C(=O)N(CC)CC)CC[C@@H]1C)C1O[C@]2(C=CC(=O)[C@]3(CC[C@@](C)([C@H]4CC[C@](O)(CC)[C@H](C)O4)O3)O2)[C@H](C)C[C@@H]1C` (stereo not given in full), the growth was 28.3%.
Turning to `COc1ccc(-c2cc(-c3ccc(Cl)cc3)nc(SCCCCCCC(=O)NO)n2)cc1OC`, the growth was 58.5%.
As for `N#CCc1csc(Cc2ccccc2)n1`, the growth is 95.1%.
In the case of `CC(C)(C)OC(=O)CN1CCc2c(sc3ncnc(N/N=C/c4ccccc4Br)c23)C1`, the growth was 77.6%.
Take `CC(CN(C)C)Oc1ccccc1NC1=C(Cl)C(=O)C(Nc2ccccc2OC(C)CN(C)C)=C(Cl)C1=O` (stereo not given): the growth was 1.98% (active).
In the case of `Nc1ccn(Cc2nnc(CCC(=O)c3nc4ccccc4[nH]3)o2)c(=O)n1`, the growth is 63.8%.
The same measure for `CC(C)(C)OC(=O)CN1CCc2c(sc3ncnc(N/N=C/c4cccc5ccccc45)c23)C1`: 43.7%; for `CCOC(=O)c1cc(C(=O)c2ccc(Cl)cc2)n2ccc(-c3cc[n+](CC(=O)c4ccc(OC)cc4)cc3)cc12`: 32.2%; for `NS(=O)(=O)Oc1ccc(NC(=O)C2CCCCCC2)cc1`: 96%.
The same measure for `NNC(=O)Oc1c(Cl)cc(Cl)cc1[N+](=O)[O-]`: 96.9%; for `O=C1c2ccccc2C(=O)c2c1ccc(C(Br)Br)c2[N+](=O)[O-]`: 94.6%; for `COc1ccc(NC(=O)C2CC3C=CC2C3)c([N+](=O)[O-])c1` (stereo not given): 93.8%.
Turning to `CC[C@@H](C(=O)[C@H](C)[C@H](O)[C@@H](C)[C@H]1O[C@H]([C@@H](CC)C(=O)N(CC)CC)CC[C@H]1C)C1O[C@]2(C=C[C@@H](O)[C@]3(CC[C@@](C)([C@H]4CC[C@](O)(CC)[C@H](C)O4)O3)O2)[C@H](C)C[C@@H]1C` (stereo not given in full), the growth was 20.9%.
Regarding `COc1cc(-c2nn(-c3cccc(NC(=O)NCCNC(=O)c4cccc(C(F)(F)F)c4)c3)cc2-c2ccncc2)ccc1Cl`, the growth is 31.3%.
Consider `O=C(O)c1cc([N+](=O)[O-])ccc1Oc1ccccc1`, for which the growth was 99.7%.
`CCOC(=O)c1cc(C(=O)c2cc(OC)c(OC)c(OC)c2)n2nc(C)ccc12`: the growth is 26.8%.
Consider `CC[C@@H](C(=O)[C@@H](C)[C@@H](O)[C@H](C)[C@@H]1O[C@@H]([C@@H](CC)C(=O)O)CC[C@@H]1C)C1O[C@]2(C=CC(=O)[C@]3(CC[C@@](C)([C@H]4CC[C@](O)(CC)[C@H](C)O4)O3)O2)[C@H](C)C[C@@H]1C` (stereo not given in full), for which the growth was 28.3%.
Turning to `Cc1ccc(S(=O)(=O)N(C)CCCCCC(=O)O)cc1`, the growth was 95%.
Regarding `COc1ccc(C2=Cn3c(CCC(=O)c4nc5ccccc5[nH]4)nnc3SC2)cc1`, the growth was 106%.
The same measure for `CCCN(CCC)C(=O)[C@H](CC)[C@@H]1CC[C@@H](C)[C@@H]([C@H](C)[C@@H](O)[C@@H](C)C(=O)[C@H](CC)C2O[C@]3(C=C[C@@H](O)[C@]4(CC[C@@](C)([C@H]5CC[C@](O)(CC)[C@H](C)O5)O4)O3)[C@H](C)C[C@@H]2C)O1` (stereo not given in full): 16.6%; for `OCC1OC(n2cnc3c(NCc4ccco4)ncnc32)C(O)C1O` (stereo not given): 22.2%; for `CC[C@@H](C(=O)[C@H](C)[C@H](O)[C@@H](C)[C@H]1O[C@H]([C@@H](CC)C(=O)O)CC[C@H]1C)C1O[C@]2(C=C[C@@H](O)[C@]3(CC[C@@](C)([C@H]4CC[C@](O)(CC)[C@H](C)O4)O3)O2)[C@H](C)C[C@@H]1C` (stereo not given in full): 20.8%.
`O=C(/C=C/c1cccc(B(O)O)c1)c1cccc(B(O)O)c1`: the growth was 34.2%.
Regarding `Cc1ccc(Cl)cc1NC(=O)CCl`, the growth is 89.9%.
Regarding `COc1cc(/C=C/c2cc(/C=C/c3ccc(O)c(OC)c3)nc(N)n2)ccc1O`, the growth was 10.1%.
Turning to `C/C(=N\O)c1ccc(NC(=O)CSc2nnc(-c3ccccc3)n2-c2ccccc2)cc1`, the growth was 81.9%.
In the case of `O=C(NCCCNS(=O)(=O)c1ccc(Cl)cc1)Nc1ccc(-n2cc(-c3ccncc3)c(-c3ccc(Cl)c(O)c3)n2)cc1`, the growth was 28.4%.
In the case of `CS(=O)(=O)c1nccc(-c2c(-c3cccc(OCCN4CCOCC4)c3)nc3sccn23)n1`, the growth was 94.5%.
`C=CCSC(CC)(CC)C(=O)NC`: the growth was 94.9%.
`CCn1c(SC/C(=N/O)c2ccccc2)nnc1-c1ccccc1`: the growth is 101%.
As for `CCN(CC)CCOc1ccc2c(c1O)C(=O)c1ccccc1C2=O`, the growth is 78.6%.
As to `CS(=O)(=O)c1nccc(-c2c(-c3cccc(O)c3)nc3sccn23)n1`, the growth is 97.5%.
For the compound `CC(=O)[C@H]1CC[C@]2(C)[C@@H]1CC[C@@H]1[C@@]3(C)CC(CCC#N)(CCC#N)C(=O)C(C)(C)[C@@H]3CC[C@]12C`, the growth is 103%.
Take `COc1cc(-c2nn(-c3cccc(NC(=O)CN4CCOCC4)c3)cc2-c2cccnc2)ccc1Cl`: the growth was 83.8%.
As to `CNS(=O)(=O)Oc1ccc(-c2sc3cc(OS(=O)(=O)NC)ccc3c2C(=O)c2ccc(OCCN3CCCCC3)cc2)cc1`, the growth was 62.4%.
Regarding `Clc1ccc(/C=C2\CCCC3C2=Nc2ccccc2NC3c2ccc(Cl)cc2)cc1` (stereo not given), the growth was 78.5%.
Take `CCOS(=O)(=O)c1c(C(C)C)cc(C(C)C)cc1C(C)C`: the growth was 102%.
Turning to `COc1cc(/C=C/c2cc(/C=C/c3ccc(O)c(OC)c3)n(C(=O)Nc3ccccc3Cl)n2)ccc1O`, the growth is 8.75% (active).
